The whole screen tested about 320,000 compounds, of which about 2,100 (0.66%) were called active. About 53% were inconclusive and are not listed. Calls come from the whole dose curve; as a rule, active = well fitted inhibition curve with a large enough effect in the signal ratio, with a control signal flat (not every such curve was filed as active); inconclusive = small, poorly fitted or top-dose-only effect, or effect the other way, or a change in a side signal; inactive = flat fitted curve, though single readings scatter; the % refers to the signal ratio. The full list was thinned out, with actives kept by preference.
Potency is the fitted concentration of half-maximal effect.

The assay in a line: qHTS Assay for Lipid Storage Modulators in Drosophila S3 Cells.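 For cell number change: cells counted by Cell Tracker Red CMTPX staining in the red channel.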 For lipid storage change, negative = inhibition: % is set by controls: 0 for no effect and ±100 for the full control effect. To be noted: BODIPY lipid droplet fluorescence, 18-24 h, cells fed with added oleic acid; cell number change: measured here: cell count max response; series mostly up to 46.1 µM; lipid storage change, negative = inhibition: at the top concentration. Summed up:
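Laser-scanning cytometry quantifies lipid droplet accumulation (500–530 nm total intensity; droplet/cell object ratio) in oleic acid-fed (400 uM added) Drosophila S3 cells treated with a concentration series. 20 uM Triacsin C defined 100% inhibition.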
With `CCn1c(=O)c(C(=O)Nc2ccccc2C)c(O)c2ccccc21`, the “lipid storage change, negative = inhibition” value is 5.2% (inactive) and the cell number change is 4.59%.
For `O=C(O)CCCN1C(=O)/C(=C/c2ccncc2)SC1=S`, the “lipid storage change, negative = inhibition” value is -1.54% (inactive) and the cell number change was found to be -13%.
Consider `CC(C)=C(NC(=O)c1ccccc1)C(=O)NC(Cc1ccccc1)C(=O)O` (configuration not stated), for which the Potency was 1.16 µM (active) and the cell number change came out at -15%.
Regarding `CCn1cc(SCC(=O)NCC2CCCO2)c2ccccc21` (configuration not stated), the “lipid storage change, negative = inhibition” value is -5.87% (inactive) and the cell number change worked out at -11.7%.
For the molecule `COc1cc(NC(=O)c2ccc3nsnc3c2)cc(OC)c1OC`, the result was inactive and the cell number change was 3.44%.
For `CCOc1ccc(S(=O)(=O)N/N=C(\C)C2CCCCC2)cc1`, the Potency is 20.6 µM (active) and the cell number change was -18.4%.
Regarding `Cc1ccc2c(CC(=O)NCc3cccs3)coc2c1`, the “lipid storage change, negative = inhibition” value was 26.1% (inactive) and the cell number change is 20.1%.
The corresponding values for `Cc1ccc(NC(=S)N(CCN2CCOCC2)Cc2ccccc2F)cc1` are 5.28% (inactive) and -12.7%.
As for `CC1CCN(C(=O)c2cc(Cl)nc3ccccc23)CC1`, the “lipid storage change, negative = inhibition” value is 13.5% (inactive) and the cell number change is -4.42%.
Taken in the same sequence, the figures for `CC(C)(C)OC(=O)N/N=C/c1cccc([N+](=O)[O-])c1` were -1.02% (inactive) and 14.2%.
As for `Cn1c(CCNC(=O)c2ccc(Cl)cc2)n[nH]c1=S`, the “lipid storage change, negative = inhibition” value is -23.5% (inactive) and the cell number change is -13.4%.
As to `Cc1ccc(C(=O)N2CCN(c3ccccc3)CC2)cc1S(=O)(=O)N1CCOCC1`, the “lipid storage change, negative = inhibition” value was 0.336% (inactive) and the cell number change is 22%.
For the molecule `CC(Oc1cccc(Cl)c1)C(=O)Nc1ccccc1N1CCCCC1` (configuration not stated), the “lipid storage change, negative = inhibition” value is -4.15% (inactive) and the cell number change turned out to be 7.85%.
Take `COc1ccc(C(C)=O)cc1CSc1nnc(Nc2ccccc2C)s1`: the “lipid storage change, negative = inhibition” value is 22.8% (inactive).
Regarding `Cc1ncc(CO)c(/C=N/NC(=O)c2ccccc2Br)c1O`, the outcome was inactive and the cell number change is 0.48%.
With `Cc1cccc2nc(CSc3nc4ccccc4[nH]3)cn12`, the “lipid storage change, negative = inhibition” value is -6.23% (inactive).
For `O=S(=O)(/N=C(/c1ccc(F)cc1)N1CCCCC1)c1ccc(Cl)cc1`, the “lipid storage change, negative = inhibition” value is 1.25% (inactive) and the cell number change is -6.48%.
On to `CN(C)c1ccc(CN(C(=O)c2cccs2)C2CCS(=O)(=O)C2)cc1` (configuration not stated), for which the molecule was classed as inactive and the cell number change turned out to be 15.9%.
For `Cn1nnnc1SCC(=O)Nc1ccccn1`, the Potency was 5.8 µM (active) and the cell number change was -3.74%.
With `CCCCCCCCOC(=O)CCn1[nH]c(=O)c2ccccc2c1=O`, the “lipid storage change, negative = inhibition” value was 11.7% (inactive) and the cell number change stood at -16.3%.
`Nc1[nH][nH]c(=O)c1N=Nc1cccc(Cl)c1`: the “lipid storage change, negative = inhibition” value was 26.5% (inactive) and the cell number change is 1.25%.
In the case of `CN1CCN(C(c2ccc(Br)cc2)c2cc(Cl)c3cccnc3c2O)CC1` (configuration not stated), the Potency was 20.6 µM (active) and the cell number change is 5.13%.
Consider `Cc1ccc(S(=O)(=O)N(CC(=O)NCCSc2ccccn2)c2cc(C)cc(C)c2)cc1`, for which the “lipid storage change, negative = inhibition” value was -21.1% (inactive) and the cell number change was -8.96%.
For the molecule `O=C(CN1C(=O)/C(=C/c2ccccc2F)SC1=S)NC1C=CS(=O)(=O)C1` (configuration not stated), the Potency is 16.4 µM (active) and the cell number change is -4.2%.
Consider `O=C(O)C1CC=CCC1C(=O)Nc1cccc(F)c1` (configuration not stated), for which the “lipid storage change, negative = inhibition” value is -11.4% (inactive).
On to `COc1ccccc1OCC(=O)Nc1ccccc1C(=O)N1CCCCC1`, for which the outcome was inactive.
Turning to `Cn1c(CCN2CCN(c3ccccn3)CC2)nc2cc(NS(=O)(=O)c3ccccc3)ccc21`, the “lipid storage change, negative = inhibition” value is 8.02% (inactive) and the cell number change is 8.74%.
On to `N#CC(C(=O)NC1CCCCC1)=C1CCCCC1`, for which the “lipid storage change, negative = inhibition” value is 0.277% (inactive) and the cell number change was 0.427%.
The corresponding values for `CC1CC(=O)Nc2ccccc2N1C(=O)CSc1ncnc2sccc12` (configuration not stated) are 6.7% (inactive) and 0.129%.
As to `Cc1cc(C)c(NC(=O)CN2C(=O)CC(C)S(=O)(=O)c3ccccc32)c(C)c1` (configuration not stated), the molecule was classed as inactive and the cell number change is 13.7%.
`CCN=C1SC(C(=O)Nc2cccc(C)c2)CC(=O)N1CC` (configuration not stated): the “lipid storage change, negative = inhibition” value is 3.18% (inactive) and the cell number change was found to be -13.5%.
For the molecule `CCC1(CC)Cc2ccccc2C(C2=C(O)CC(C)(C)CC2=O)=N1`, the molecule was called inactive and the cell number change was 0.769%.
In the case of `CCOC(=O)c1ccc(NC(=O)c2nc[nH]c2C(=O)N[C@@H](CC(C)C)C(=O)OC(C)(C)C)cc1`, the “lipid storage change, negative = inhibition” value was -1.73% (inactive) and the cell number change was found to be -3.92%.
In the case of `COc1ccc(N(C(=O)c2snc(C(N)=O)c2N)C(C(=O)NC2CCCCC2)c2ccc(F)cc2)c(OC)c1` (configuration not stated), the Potency was 13 µM (active).
Turning to `CCOc1ccc(/C=C/C2=Cc3c(sc(NC(=O)CSc4n[nH]c(N)n4)c3C#N)C(C)(C)C2)cc1`, the Potency is 14.6 µM (active) and the cell number change is -29.6%.
As for `Cc1ccc(N/C(CSC(N)=O)=N/S(=O)(=O)c2ccccc2)cc1`, the Potency was 16.4 µM (active).
With `Cc1cc(F)c(F)c(C(=O)NC2CC2)c1Cl`, the Potency was 9.2 µM (active).
As to `CCCCN(CC)C(=O)c1oc2ccc(S(=O)(=O)N3CCCC3)cc2c1C`, the Potency was 11.6 µM (active) and the cell number change was -20.1%.
Turning to `C=CCn1c(-c2cccc(OC)c2OC)n[nH]c1=S`, the cell number change turned out to be 6.07% and the lipid storage change, negative = inhibition is 16.6% [at 9.22 µM] (inactive).
Consider `O=C(Nc1c2c(nn1-c1ccc(F)cc1)CS(=O)(=O)C2)c1ccc(S(=O)(=O)N2CCOCC2)cc1`, for which the “lipid storage change, negative = inhibition” value is -1.48% (inactive) and the cell number change was -2.12%.
The corresponding values for `O=C(Nc1cccc(Cl)c1)c1cc2c(=O)n3ccccc3nc2s1` are -9.52% (inactive) and 1.29%.
In the case of `CC(=O)n1cc([C@@H]2C=C(C(=O)NCc3ccccc3)O[C@H](OCCCCO)C2)c2ccccc21`, the “lipid storage change, negative = inhibition” value was -13% (inactive) and the cell number change is -1.9%.
Take `O=C1CNC(=O)N1CC(=O)N1CCCc2ccccc21`: the Potency was 29.1 µM (active) and the cell number change was -34.5%.
Take `Cc1cc(NC(=O)CCC(=O)N(CC(=O)NCC2CCCO2)c2ccccc2C)no1` (configuration not stated): the “lipid storage change, negative = inhibition” value was 6.36% (inactive) and the cell number change came to 5.33%.
In the case of `Cc1ccc(C(=O)C(OC(=O)CCC(=O)Nc2cccc(C)c2)c2ccccc2)cc1` (configuration not stated), the “lipid storage change, negative = inhibition” value was -7.6% (inactive) and the cell number change is -1.69%.
On to `CC(C)C(NC(=O)OCc1ccccc1)C(=O)NCc1ccc(C(=O)O)cc1` (configuration not stated), for which the “lipid storage change, negative = inhibition” value was 19.3% (inactive) and the cell number change is 18%.
As to `COc1ccccc1C(CC(=O)Nc1ccc(C)c(C)c1)c1ccc(OC(C)C)cc1` (configuration not stated), the “lipid storage change, negative = inhibition” value is -0.923% (inactive) and the cell number change was 11.9%.

The values above are taken from PubChem BioAssay AID2685 (National Center for Advancing Translational Sciences (NCATS), 2010).
